In PubChem BioAssay (NCI):
Compounds without any hit were thinned out: in the full panel of roughly 83,000, 20% have a hit.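 How to read the values: 0–100, growth inhibition (40 = 60% inhibited); 0, no net growth; -100 to 0, cell death (-40 = 40% of starting cells died; -100 = all dead).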 Activity calls are given as the source filed them. How the source made its calls: active means growth percent below 10; inactive means the rest.

System: MDA-MB-435 melanoma
Assay: NCI-60 one-dose screen, 48 h (100 = growth as untreated, 0 = no growth, -100 = all killed)
Details: 10 µM unless noted

Question: With c1c[nH]c(CNC2CCCCC2)c1 as the molecule, how does the growth read?
Answer: Its growth is 115% (inactive).

Question: COc1ccc2c(c1)CCCN2c1c2ccccc2nc2ccccc12 was tested. Which growth did it give?
Answer: Its growth is -17.9% (active).

Question: CC/C=C/C/C=C/C/C=C/C/C=C/C/C=C/C/C=C/CCC(=O)Nc1ccn([C@@H]2O[C@H](CO)[C@@H](O)C2(F)F)c(=O)n1 was tested. Which growth did it give?
Answer: The growth was 36.9% (inactive).

Question: For Cc1ccc2nc(NC(=O)CSc3nc(-c4ccccc4)c(C#N)c(=O)n3Cc3ccccc3)sc2c1, which growth is on record?
Answer: The growth was 45.7% (inactive).

Question: NNC(=O)c1nc(N)n(-c2ccc(S(N)(=O)=O)cc2)n1 was tested. Which growth did it give?
Answer: The growth was 97.8% (inactive).

Question: For O=C(CC(SCc1ccccc1)c1ccccc1)c1ccccc1 (configuration not stated), which growth is on record?
Answer: Its growth is 84.6% (inactive).

Question: Which growth does the source give for COC1=C(OC)C(=O)C(OC)=C(OC)C1=O here?
Answer: Its growth is 103% (inactive).

Question: COC(=O)CCC1=C(C)C2=NC1=CC1=NC(=CC3=NC(=Cc4[nH]c(/c(=C(/C)O)c4C)=C2)C(C(C)=O)=C3C)C(C)=C1CCC(=O)OC was tested. Which growth did it give?
Answer: Its growth is 108% (inactive).

Question: How did the growth turn out when CC1=CN2C(=O)C3C4=C(CCCC4)SC3N=C2CN1c1c(C)cccc1C (configuration not stated) was run?
Answer: Its growth is 94.4% (inactive).

Question: Which growth does the source give for O=C(Nc1cccc(Oc2nnc(Cl)c3ccccc23)c1)Nc1ccc(Cl)c(C(F)(F)F)c1 here?
Answer: The growth was -78.4% (active).

Question: With CN1CCN(CCCOc2ccc3nc(Nc4ccc(F)c(F)c4)ccc3c2)CC1 as the molecule, how does the growth read?
Answer: Its growth is -72.3% (active).

Question: For COc1ccccc1NC(=O)N/C(N)=N/c1nc2ccccc2s1, which growth is on record?
Answer: Its growth is -18.6% (active).

Question: Which growth does the source give for Cc1ccc(Nc2nc(N)nc(CSCC(=O)NN)n2)cc1 here?
Answer: The growth was 94.3% (inactive).

Question: How did the growth turn out when CC1CC(C(C)(C)C)C(=O)C(C(C)(C)C)C1 (configuration not stated) was run?
Answer: Its growth is 103% (inactive).

Question: Which growth does the source give for O=C(O)c1ccc2c(c1Cl)C(=O)c1ccccc1C2=O here?
Answer: Its growth is 78.3% (inactive).

Question: N=c1sc(Cc2ccc(Cl)cc2)cn1CC(=O)c1ccc(F)cc1 was tested. Which growth did it give?
Answer: The growth was 37% (inactive).

Question: For CCCCn1c(=O)c2c(nc3n2CCCN3CCc2ccc(OCC(=O)NCCN(CC)CC)cc2)n(CCCC)c1=O, which growth is on record?
Answer: Its growth is 63.6% (inactive).

Question: How did the growth turn out when COc1ccc(NC(=O)c2nc(-c3cc(OC)c(OC)c(OC)c3)n(-c3cccc4ccccc34)n2)cc1OC was run?
Answer: The growth was 47.4% (inactive).

Question: Which growth does the source give for O=C1CCc2c(sc3[nH]c(=S)n(-c4ccc(OC(F)(F)F)cc4)c(=O)c23)C1 here?
Answer: Its growth is 55% (inactive).

Question: C[C@@]1(CCC#N)[C@H]2CC[C@@H]3[C@H]4[C@H](C(=O)/C=C/c5cccnc5)CC[C@]4(C#N)CC[C@@]3(C)[C@]2(C)CC[C@H]1C(=O)/C=C/c1cccnc1 was tested. Which growth did it give?
Answer: Its growth is 34% (inactive).

Question: Which growth does the source give for Cc1c(C)c2c(c(C)c1OCC(=O)O)CC[C@@](C)(CCC[C@@H](C)CCC[C@@H](C)CCCC(C)C)O2 here?
Answer: Its growth is 15% [50 µM] (inactive).

Question: O=C(NCCCNc1cc(-c2cn(-c3ccccc3)nc2-c2cccc(O)c2)ccn1)c1ccc(F)cc1 was tested. Which growth did it give?
Answer: The growth was -67.7% (active).

Question: How did the growth turn out when Cn1c(-c2c(N)n(Cc3ccc(C(F)(F)F)cc3)c3nc(C#N)c(C#N)nc23)nc2ccccc21 was run?
Answer: Its growth is 14.9% (inactive).

Question: With Nc1nc(N)c2c(n1)NC(c1ccccc1)C1CCc3ccccc3C1=N2 (configuration not stated) as the molecule, how does the growth read?
Answer: The growth was 28.4% (inactive).

Question: For COc1ccc2[nH]c(O)c(/C=c3/cc4c(c(-c5cc(OC)c(OC)c(OC)c5)n3)=Nc3ccccc3-4)c2c1, which growth is on record?
Answer: The growth was 29.6% (inactive).

Question: For CCOC(=O)c1c2ncccc2n2c(=O)n(-c3ccccc3C)nnc12, which growth is on record?
Answer: The growth was 116% (inactive).

Question: How did the growth turn out when COc1cccc(C(=O)NCCCNc2cc(-c3cn(-c4ccccc4)nc3-c3cccc(OC)c3)ccn2)c1 was run?
Answer: The growth was 40.2% (inactive).

Question: Which growth does the source give for N[C@@H](CCCCNCC(=O)O)C(=O)O here?
Answer: The growth was 102% (inactive).

Question: CC(CCc1ccc(Cl)c(Cl)c1)NCc1ccc(C(C)(C)C)cc1 (configuration not stated) was tested. Which growth did it give?
Answer: Its growth is 93.1% (inactive).

Question: For O=Cc1ccc(O)c2ncccc12, which growth is on record?
Answer: Its growth is 60.3% (inactive).

Question: CCCCOc1nc2ccccc2cc1C1CNC(=O)c2ccccc2N1 (configuration not stated) was tested. Which growth did it give?
Answer: Its growth is -63.8% (active).

Question: For COc1ccc2occ(C3=C(c4c[nH]c5ccccc45)C(=O)N(O)C3=O)c2c1, which growth is on record?
Answer: Its growth is 96.3% (inactive).

Question: How did the growth turn out when N#CC1=C(NC=O)Oc2c(ccc3ccccc23)C1c1ccccc1 (configuration not stated) was run?
Answer: Its growth is -33% (active).

Question: How did the growth turn out when Fc1c[c-]c(-c2ccccn2)c(F)c1.[CH3-].[Pt+2].c1ccc(P(C[PH+](c2ccccc2)c2ccccc2)c2ccccc2)cc1 was run?
Answer: Its growth is -51.8% (active).

Question: With N=C1C(c2nc(-c3ccc(Br)cc3)cs2)=C(O)CN1CC1CCCO1 (configuration not stated) as the molecule, how does the growth read?
Answer: The growth was 88.8% (inactive).

Question: With NS(=O)(=O)c1cnccc1Sc1ccncc1S(N)(=O)=O as the molecule, how does the growth read?
Answer: Its growth is 106% (inactive).

Question: With N#Cc1c(-c2ccccn2)[nH]c(=S)[nH]c1=O as the molecule, how does the growth read?
Answer: Its growth is 99.8% (inactive).
